Laboratory results taken from PubChem BioAssay AID435030 (The Scripps Research Institute Molecular Screening Center, 2010).
Screen size: about 330,000 compounds; about 940 (0.28%) were called active. This is one part of a sample in which actives are shown more often than they occur. No stated cut-off is given here; in the data, active means inhibition above about 12%; inactive means the rest.

Experiment: growth inhibition of E. coli expressing H. pylori AddAB, primary screen, AddAB inhibitor project, absorbance (AID 435030);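 further: 0% = vehicle wells of infected cells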
Conditions: at 11.9 µM, hits give high values

Compound	inhibition
Cc1ccc(OCC(=O)c2cc(C)n(Cc3ccco3)c2C)c([N+](=O)[O-])n1	3.36% (inactive)
O=C1CCC(=O)N(O)CCCCCNC(=O)CCC(=O)N(O)CCCCCNC(=O)CCC(=O)N(O)CCCCCN1	35.8% (active)
CCC(C)[C@H]1COCCS(=O)(=O)N1Cc1ccc(C)cc1 (stereo partly drawn)	2.11% (inactive)
CCN1CCC2(CCN(Cc3cn[nH]c3-c3ccc(OC)c(F)c3)C2)C1 (stereo not drawn)	0.65% (inactive)
CCc1noc(C)c1C(=O)NNC(=O)c1ccc(F)cc1	-0.34% (inactive)
COc1ccc(CCN=C2SCC(=O)N2Cc2ccccc2)cc1OC	1.52% (inactive)
O=C(Nc1ccc(Br)cn1)c1ccc([N+](=O)[O-])o1	97.7% (active)
O=C(c1[nH]ncc1-c1ccc(Cl)cc1)C1CO1 (stereo not drawn)	12.5% (active)
COc1ccc(CNC(=O)CN(Cc2ccc(Cl)cc2)S(C)(=O)=O)cc1	3.57% (inactive)
CCOc1ccc(OCC)c(NC(=O)C(NS(=O)(=O)c2ccc3c(c2)oc(=O)n3C)C(C)C)c1 (stereo not drawn)	0.33% (inactive)
O=C(Nc1ccc(OC(F)(F)F)cc1)c1ccc2c(c1)no[n+]2[O-]	3.14% (inactive)
O=C(c1n[nH]c2c1CCC2)N1CCCC(Nc2cccc(F)c2)C1 (stereo not drawn)	2.86% (inactive)
CCOC(=O)c1sc(/N=C/C2=C(O)CC(C)(C)CC2=O)c(C(=O)OCC)c1C	-0.77% (inactive)
Oc1c(Br)cccc1/C=N/Nc1c(F)c(F)c(F)c(F)c1F	5.1% (inactive)
O=C(NNC(=O)C1CCCC1)c1ccc(F)cc1	-2.96% (inactive)
O=C(OCC(=O)c1cccs1)c1ccc([N+](=O)[O-])o1	16.4% (active)
Cc1cn(C2OC[C@@H](O)[C@@H]2CO)c(=O)[nH]c1=O (stereo partly drawn)	0.5% (inactive)
Cc1ccc(SCc2c(C(=O)N/N=C/c3cccnc3)nnn2-c2nonc2N)cc1	3.86% (inactive)
CCn1cc(C(=O)NCCC(=O)NCCO)c(=O)c2cc3c(cc21)OCO3	-2.55% (inactive)
Cc1ccc(S(=O)(=O)N2[C@@H](c3cccc4ccccc34)C(C(=O)O)=C[C@H]2C(C)(C)C)cc1	-0.17% (inactive)
O=C(CCNS(=O)(=O)c1ccccc1)NCCSc1ccc(Br)cc1	-1.46% (inactive)
COc1cccc(OC)c1CN(C)C(=O)c1cnccc1C(F)(F)F	3.15% (inactive)

Compound	inhibition
Cc1ccc(C(=O)/C=C/Nc2ccc(S(=O)(=O)Nc3onc(C)c3C)cc2)cc1	12.7% (active)
CC(=O)Oc1ccccc1C(=O)Nc1ncc([N+](=O)[O-])s1	13.3% (active)
COc1cc(NS(=O)(=O)c2ccc(NC(=O)c3ccc([N+](=O)[O-])cc3)cc2)ncn1	0.95% (inactive)
CC1=C(C(=O)OCc2ccccc2)C(c2ccco2)n2ncnc2N1 (stereo not drawn)	14.7% (active)
C=C1c2cccc(OC)c2O[C@H](C(=O)OCC)[C@@H]1CCCCCC	-0.56% (inactive)
Cc1ccc(S(=O)(=O)N2CCN(C(=O)Cn3c(=O)cnc4ccccc43)CC2)c(C)c1	0.34% (inactive)
CCC1CO/C(=C(\C(=C(Cl)Cl)N2CCOCC2)[N+](=O)[O-])N1 (stereo not drawn)	0.26% (inactive)
O=C(NC(=O)N1CCSCC1)c1c(Cl)cccc1Cl	1.83% (inactive)
Cc1cc(=O)n2nc(N3CCCC(C(=O)NCCC4=CCCCC4)C3)sc2n1 (stereo not drawn)	0.49% (inactive)
Cc1csc(NC(=O)C2CCCN2C(=O)OCC(C)C)n1 (stereo not drawn)	0.97% (inactive)
CCCCNC(=O)c1cn(CC)c2cc(N3CCN(C(=O)c4ccco4)CC3)c(F)cc2c1=O	11.8% (inactive)
CN(C)[C@@H]1C(=O)C(C(N)=O)=C(O)[C@@]2(O)C(=O)C3=C(O)c4c(O)ccc(Cl)c4[C@@H](O)[C@H]3C[C@@H]12	100% (active)
CCn1c(=S)sc2c(=O)n(CC(=O)Nc3ccc(OC)cc3)c(C)nc21	0.15% (inactive)
Cc1ccc(C23CC4CC(CC(C(=O)NCC(=O)O)(C4)C2)C3)cc1	1.92% (inactive)
O=C(Oc1ccc([N+](=O)[O-])cc1)c1ccc2ccccc2n1	0.94% (inactive)
COc1ccc(C(=O)NCC(=O)N/N=C/c2ccc([N+](=O)[O-])o2)cc1OC	9.43% (inactive)
O=C(O)c1cccc(NC(=S)N/N=C/c2c[nH]c3ccccc23)c1	3.31% (inactive)
Cc1noc(C)c1C(=O)OC(C)C(=O)Nc1ccc2c(c1)OCO2 (stereo not drawn)	1.01% (inactive)
CC(NC(=O)COC(=O)C1CCN(S(=O)(=O)c2ccccc2C(F)(F)F)CC1)c1ccccc1 (stereo not drawn)	0.81% (inactive)
CS(=O)(=O)c1ccc(Cl)c(NC(=O)COC(=O)c2ncc(Cl)c(Cl)c2Cl)c1	1.36% (inactive)
CC(C)(C)SCCSC1=CC(=O)CC(c2ccccc2)C1 (stereo not drawn)	0.25% (inactive)
N#Cc1ccc(OCCN2C(=O)NC3(CCSC3)C2=O)cc1 (stereo not drawn)	-2.01% (inactive)

Compound	inhibition
COc1c(N2CCN(C(=S)Nc3ccccc3F)C(C)C2)c(F)cc2c(=O)c(C(=O)O)cn(C3CC3)c12 (stereo not drawn)	99.7% (active)
COc1ccccc1NC(=S)N1CCC(NC(=O)C23CC4CC(CC(C4)C2)C3)CC1	4.75% (inactive)
CCN1/C(=C\c2ccc3ccccc3[n+]2CC)Sc2cc(C)ccc21	13.3% (active)
CC(Sc1nnc(Cc2ccc([N+](=O)[O-])cc2)o1)C(N)=O (stereo not drawn)	2.62% (inactive)
Cc1cc(S(=O)(=O)c2cc3ccc(O)c(C)c3oc2=O)ccc1F	0.08% (inactive)
O=C(N/N=C\c1ccc(-c2ccc(Cl)c(Cl)c2)o1)C(=O)N1CCCC1	-0.96% (inactive)
Cc1ncoc1C(=O)NCCC(c1ccccc1)c1ccccc1	0.08% (inactive)
O=C(CSc1ccc(-c2ccc(-n3cccn3)cc2)nn1)Nc1ccc([N+](=O)[O-])cc1	2.04% (inactive)
CCOC(=O)c1cnc(-n2nc(C)cc2C)nc1NNc1cc(C)nc(-c2ccccc2)n1	1.33% (inactive)
Nc1nonc1-n1nnc(C(=O)N/N=C/c2c[nH]c3ccccc23)c1-c1ccccc1	0.34% (inactive)
CC1CCCC(C)N1C(=O)CN1CCN(c2nc(-c3ccc(F)cc3)cs2)CC1 (stereo not drawn)	1.81% (inactive)
OCCNCCOc1ccc(Cl)c(Cl)c1	0.51% (inactive)
COc1ccc(OC)c(NC(=O)C2CCCN2S(=O)(=O)c2cccc3nsnc23)c1 (stereo not drawn)	2.19% (inactive)
COc1ccc(CNC(=O)C[C@H]2C[C@H](C(=O)N3CCOCC3)[C@@]3(C)c4[nH]c5cc(CCC(=O)N(C)C)ccc5c4CCN3C2=O)cc1OC	-1.37% (inactive)
Cc1ccc(NC(=O)CN(C)C(=O)COC(=O)C(C)(C)Oc2ccc(Cl)cc2)cc1	1.52% (inactive)
Cc1ccc(C(=O)N/C(=C\c2cccs2)C(=O)NCCc2ccccn2)cc1C	-1.59% (inactive)
C=C1CCN([C@H](C(=O)NCc2cc(OC)c(OC)c(OC)c2)C(C)C)S(=O)(=O)c2ccccc21	0.6% (inactive)
Cc1ccc(O)c(NC(=O)c2cc(-c3ccco3)on2)c1	2.66% (inactive)
COc1ccc(C(=O)c2c(C)c(CCC#N)n3ccccc23)c(OC)c1	4.64% (inactive)
CCNc1nc(NC(C)C)nc(N2CC(=O)N(CC(=O)OCC)C2=N)n1	-0.43% (inactive)
Cc1noc(NS(=O)(=O)c2ccc(NC(=O)C34CCC(CC3)C4)cc2)c1C	1.62% (inactive)
C[C@H]1[C@H]2c3nc4ccccc4n3C[C@H]1ON2C1CCCCC1	3.89% (inactive)

Compound	inhibition
Nc1nonc1-n1nnc(C(=O)N/N=C/c2cc(Br)ccc2O)c1CSC1=NCCS1	17.5% (active)
O=C1/C(=C/c2cccs2)SC(=S)N1C1CCS(=O)(=O)C1 (stereo not drawn)	-0.44% (inactive)
CC[C@H]1OC(=O)[C@H](C)[C@@H](O[C@H]2C[C@@](C)(OC)[C@@H](O)[C@H](C)O2)[C@H](C)[C@@H](O[C@@H]2O[C@H](C)C[C@H](N(C)C)[C@H]2O)[C@](C)(O)C[C@@H](C)[C@@H]2N[C@@H](COCCOC)O[C@H]([C@H]2C)[C@]1(C)O	41% (active)
Cc1cc([N+](=O)[O-])nn1CC(=O)Nc1ccc(Cc2ccncc2)cc1	-1.17% (inactive)
O=C(CC(O)(C(F)(F)F)C(F)(F)F)Nc1ccc(Cl)c(Cl)c1	18.6% (active)
O=C(NCc1ccco1)c1ccc([N+](=O)[O-])cc1Cl	0% (inactive)
CNC(C)C#Cc1ccc2sc3cc(OC)c(OC)cc3c(=O)c2c1 (stereo not drawn)	3.07% (inactive)
CCCCOc1ccc(Cl)cc1CSc1nncn1N	0.43% (inactive)
CC(=O)NC(=S)Nc1ccc(NC(=S)NC(=O)c2ccc([N+](=O)[O-])cc2)cc1	-0.43% (inactive)
Cc1ccccc1OCC(=O)NNC(=O)c1cc(S(=O)(=O)N(C)C)ccc1N1CCCC1	-1.04% (inactive)
COc1ccc(NC(=O)C(Br)C(C)C)cc1 (stereo not drawn)	0.42% (inactive)
COC(=O)C1=C(Nc2ccc(C)cc2)C=C(C)C(C(=O)OC)C1c1ccc(F)cc1 (stereo not drawn)	1.3% (inactive)
O=C1c2ccccc2NC(c2ccc(-c3cccc(Cl)c3)o2)N1O (stereo not drawn)	21.1% (active)
CCn1cc(C(=O)NCCO)c(=O)c2cc(F)c(N3CCN(C)CC3)cc21	98.8% (active)
O=C(Cc1ncc(C(F)(F)F)cc1Cl)Nc1cccc(Br)c1	0.17% (inactive)
C=C1c2c(Cl)ccc(O)c2C(O)=C2C(=O)[C@]3(O)C(O)=C(C(N)=O)C(=O)[C@@H](N(C)C)[C@@H]3[C@@H](O)C12 (stereo partly drawn)	103% (active)
COc1cccc(NC(=O)C(Sc2nc3ccccc3c(=O)n2CC(C)C)c2ccccc2)c1 (stereo not drawn)	2.26% (inactive)
O=C(CCCN1C(=O)CCC1=O)Nc1ccc(Cl)c(C(F)(F)F)c1	2.75% (inactive)
Cc1occc(=O)c1OCc1c(Cl)cccc1Cl	-0.74% (inactive)
O=C(OCC(=O)c1cccs1)C1=COCCO1	3.94% (inactive)
COc1ccc(CC(=O)Nc2c(C(N)=O)oc3ccccc23)cc1	2.54% (inactive)
CCOC(=O)c1ccc(NC(=O)Cn2cnc3cc(C)c(C)cc32)cc1	21% (active)
